Records with an inconclusive call do not appear. Calls of active or inactive are those of the source. Calls follow the shape of the dose curve; as a rule, active = well fitted cell-killing curve with a large enough effect; inconclusive = small, poorly fitted or top-dose-only effect, or effect the other way; inactive = no such curve, though single readings can be large or run the other way.
Also: nearly all actives have a fitted effect of over 30% in size.
Potency is read from the fitted curve at half-maximal effect.

One experiment is described as follows: Quantitative High-Throughput drug screen in 47 multiple myeloma cell lines against the NCATS MIPE library collection: PCM6_Riken cell viability assay (AID 1919870). The note with it: CellTiter-Glo ATP, 48 h; series mostly up to 45.8 µM. An outline of the steps:
(§1)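 Viability after 48 h drug exposure was measured as ATP-dependent luminescence. Cells, 500 per well, sat at 37 °C under 5% CO2; DMSO wells set 100%, media-only wells 0%.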
For orientation: Cellular ATP, detected with luciferase, serves as a proxy for viable cell number.
For `CC=C1NC(=O)[C@H]2CSSCCC=C[C@H](CC(=O)N[C@H](C(C)C)C(=O)N2)OC(=O)[C@H](C(C)C)NC1=O`, the Potency was 0.001 µM (active). As to `O=C(Nc1nc2cccc(-c3ccc(CN4CCS(=O)(=O)CC4)cc3)n2n1)C1CC1`, the Potency is 16.6 µM (active).

For the compound `COCCn1c2c([n+](Cc3cnccn3)c1C)C(=O)c1ccccc1C2=O`, the Potency was 0.0235 µM (active).

Turning to `CCc1c2c(nc3ccc(O)cc13)-c1cc3c(c(=O)n1C2)COC(=O)[C@]3(O)CC`, the Potency was 0.296 µM (active).

With `CC(NCc1ccc2c(c1)nc(NC(=O)c1ccc(-c3cn[nH]c3)s1)n2CC(C)(C)O)C(C)(C)C` (stereo not given), the Potency is 0.105 µM (active). `CNC(=O)c1c(F)cccc1Nc1nc(Nc2cc3c(cc2OC)CCN3C(=O)CN(C)C)nc2[nH]ccc12`: the Potency was 9.35 µM (active). Turning to `CC(C)CC(=O)Nc1n[nH]c2c1CN(C(=O)C1CCN(C)CC1)C2(C)C`, the Potency was 0.743 µM (active).

As for `COc1cc(=C2C=c3ccccc3=N2)[nH]c1=Cc1[nH]c(C)cc1C`, the Potency was 5.9 µM (active). Consider `Nc1nc(Nc2ccc(S(N)(=O)=O)cc2)nn1C(=O)c1c(F)cccc1F`, for which the Potency was 1.87 µM (active). Regarding `NC(=O)c1c(OCc2c(F)cc(Br)cc2F)nsc1NC(=O)NCCCCN1CCCC1`, the Potency was 10.5 µM (active). Regarding `Nc1cc(C(F)(F)F)c(-c2cc(N3CCOCC3)nc(N3CCOCC3)n2)cn1`, the Potency is 1.48 µM (active). As for `O=C(Nc1cn[nH]c1-c1nc2ccc(CN3CCOCC3)cc2[nH]1)NC1CC1`, the Potency was 2.64 µM (active).

In the case of `C[C@@]12O[C@@H](C[C@]1(O)CO)n1c3ccccc3c3c4c(c5c6ccccc6n2c5c31)CNC4=O`, the Potency was 0.526 µM (active). In the case of `CNC(=O)c1cc(Oc2ccc(NC(=O)Nc3cc(C(C)(C)C)nn3-c3ccc4ncccc4c3)c(F)c2)ccn1`, the Potency was 2.64 µM (active). `O=C(CCCCCCC(=O)Nc1ccc([C@H]2O[C@@H](CSc3nc(-c4ccccc4)c(-c4ccccc4)o3)C[C@@H](c3ccc(CO)cc3)O2)cc1)NO`: the Potency was 13.2 µM (active). For `O=C(NCCCNc1nc(Nc2cccc(NC(=O)N3CCCC3)c2)ncc1I)c1cccs1`, the Potency is 5.26 µM (active). For the compound `NC1(Cc2ccc(Cl)cc2)CCN(c2ncnc3[nH]ccc23)CC1`, the Potency is 5.9 µM (active). As to `CC(C)[C@H](C(=O)Nc1ccc(C(=O)NO)cc1)c1ccccc1`, the Potency is 0.935 µM (active). The same measure, in the same setting: with `COC(=O)Nc1ccc(-c2nc(N3CCOCC3)c3cnn(C4CCN(Cc5cccnc5)CC4)c3n2)cc1` the figure was 0.526 µM (active). `C#Cc1cccc(Nc2ncnc3cc(OC)c(OCCCCCCC(=O)NO)cc23)c1`: the Potency is 0.187 µM (active). `CN1CCN(Cc2ccc(NC(=O)Nc3ccc(Oc4cc(NC(=O)C5CC5)ncn4)cc3)cc2C(F)(F)F)CC1`: the Potency was 0.105 µM (active). With `C=CC(=O)Nc1cc2c(Nc3ccc(F)c(Cl)c3)ncnc2cc1OCCCN1CCOCC1`, the Potency was 1.48 µM (active). The same measure, in the same setting: the figure for `O=C(Cc1ccc(-c2ccc(OCCN3CCOCC3)cc2)cn1)NCc1ccccc1` is 0.0264 µM (active).

Consider `CC(C)c1ccc(Cn2ccc3c4c(N)nc(NC5CC5)nc4ccc32)cc1`, for which the Potency was 5.9 µM (active).

Consider `COCCOc1ccc2c(c1)ncn2-c1ccc2cccc(N3CCC(N)CC3)c2n1`, for which the Potency was 1.05 µM (active). Same read-out and setting: the figure for `Cc1ccc(-c2ncn(-c3ccc(Nc4nccc(-c5cccc(N6CCOCC6)c5)n4)cc3)n2)cn1` is 0.0372 µM (active); for `CC[C@@]1(O)C(=O)OCc2c1cc1n(c2=O)Cc2cc3cc(O)ccc3nc2-1` it is 0.743 µM (active); for `c1cc(-c2cnn3cc(-c4ccc(OCCN5CCCCC5)cc4)cnc23)ccn1` it is 1.87 µM (active).

For `CC(C)c1cnn2c(NCc3ccccc3)cc(N[C@@H](CO)[C@H](O)CO)nc12`, the Potency is 0.0935 µM (active). Consider `C[C@@H](Oc1cc(-c2cnn(C3CCNCC3)c2)cnc1N)c1c(Cl)ccc(F)c1Cl`, for which the Potency is 14.8 µM (active). For `COc1cccc2nc(-c3cccs3)nc(NN3C(=O)C=C(C)C3=O)c12`, the Potency was 0.0418 µM (active).

The next experiment in a line: Quantitative High-Throughput drug screen in 47 multiple myeloma cell lines against the NCATS MIPE library collection: RPMI8226_ATCC cell viability assay (AID 1919871). As to conditions: RPMI8226 myeloma viability, CellTiter-Glo ATP luminescence, 48 h; series mostly up to 45.8 µM. The gist of the method:
as §1
Turning to `CC=C1NC(=O)[C@H]2CSSCCC=C[C@H](CC(=O)N[C@H](C(C)C)C(=O)N2)OC(=O)[C@H](C(C)C)NC1=O`, the Potency was 0.0264 µM (active). In the case of `O=C(Nc1nc2cccc(-c3ccc(CN4CCS(=O)(=O)CC4)cc3)n2n1)C1CC1`, the Potency is 18.7 µM (active). Turning to `COCCn1c2c([n+](Cc3cnccn3)c1C)C(=O)c1ccccc1C2=O`, the Potency was 0.0235 µM (active). As for `CCc1c2c(nc3ccc(O)cc13)-c1cc3c(c(=O)n1C2)COC(=O)[C@]3(O)CC`, the Potency is 1.32 µM (active). Same read-out and setting: the figure for `CCC[C@H](NC(=O)C(C#N)=Cc1cccc(Br)n1)c1ccccc1` is 2.96 µM (active); for `CC(NCc1ccc2c(c1)nc(NC(=O)c1ccc(-c3cn[nH]c3)s1)n2CC(C)(C)O)C(C)(C)C` (stereo not given) it is 0.743 µM (active).

For the compound `CNC(=O)c1c(F)cccc1Nc1nc(Nc2cc3c(cc2OC)CCN3C(=O)CN(C)C)nc2[nH]ccc12`, the Potency is 2.35 µM (active). The same measure, in the same setting: the figure for `CC(C)CC(=O)Nc1n[nH]c2c1CN(C(=O)C1CCN(C)CC1)C2(C)C` is 4.18 µM (active); for `COc1cc(=C2C=c3ccccc3=N2)[nH]c1=Cc1[nH]c(C)cc1C` it is 1.66 µM (active); for `Nc1nc(Nc2ccc(S(N)(=O)=O)cc2)nn1C(=O)c1c(F)cccc1F` it is 18.7 µM (active).

Turning to `CCOC(=O)C1=C(C)NC2=C(C(=O)CC(C)(C)C2)C1c1ccc(-c2ccccc2)cc1` (stereo not given), the Potency is 23.5 µM (active).

As for `O=C(Nc1cn[nH]c1-c1nc2ccc(CN3CCOCC3)cc2[nH]1)NC1CC1`, the Potency is 10.5 µM (active). Regarding `C[C@@]12O[C@@H](C[C@]1(O)CO)n1c3ccccc3c3c4c(c5c6ccccc6n2c5c31)CNC4=O`, the Potency is 1.32 µM (active). Consider `O=C(CCCCCCC(=O)Nc1ccc([C@H]2O[C@@H](CSc3nc(-c4ccccc4)c(-c4ccccc4)o3)C[C@@H](c3ccc(CO)cc3)O2)cc1)NO`, for which the Potency was 18.7 µM (active).

Turning to `NC1(Cc2ccc(Cl)cc2)CCN(c2ncnc3[nH]ccc23)CC1`, the Potency was 14.8 µM (active). With `CC(C)[C@H](C(=O)Nc1ccc(C(=O)NO)cc1)c1ccccc1`, the Potency was 1.32 µM (active). With `COC(=O)Nc1ccc(-c2nc(N3CCOCC3)c3cnn(C4CCN(Cc5cccnc5)CC4)c3n2)cc1`, the Potency is 0.0118 µM (active). Same read-out and setting: the figure for `C#Cc1cccc(Nc2ncnc3cc(OC)c(OCCCCCCC(=O)NO)cc23)c1` is 1.87 µM (active). Regarding `CCC1=C[C@@H]2CN(C1)Cc1c([nH]c3ccccc13)[C@@](C(=O)OC)(c1cc3c(cc1OC)N(C)[C@@H]1[C@@](O)(C(=O)OC)[C@H](OC(C)=O)[C@]4(CC)C=CCN5CC[C@]31[C@@H]54)C2`, the Potency was 0.118 µM (active). Regarding `CN1CCN(Cc2ccc(NC(=O)Nc3ccc(Oc4cc(NC(=O)C5CC5)ncn4)cc3)cc2C(F)(F)F)CC1`, the Potency is 0.418 µM (active). For the compound `C=CC(=O)Nc1cc2c(Nc3ccc(F)c(Cl)c3)ncnc2cc1OCCCN1CCOCC1`, the Potency was 20.9 µM (active). On to `CC(C)c1ccc(Cn2ccc3c4c(N)nc(NC5CC5)nc4ccc32)cc1`, for which the Potency was 14.8 µM (active). Still for that read-out and setting: the figure for `COCCOc1ccc2c(c1)ncn2-c1ccc2cccc(N3CCC(N)CC3)c2n1` is 26.4 µM (active). In the case of `Cc1ccc(-c2ncn(-c3ccc(Nc4nccc(-c5cccc(N6CCOCC6)c5)n4)cc3)n2)cn1`, the Potency was 0.132 µM (active).

`CC[C@@]1(O)C(=O)OCc2c1cc1n(c2=O)Cc2cc3cc(O)ccc3nc2-1`: the Potency was 8.33 µM (active). For `c1cc(-c2cnn3cc(-c4ccc(OCCN5CCCCC5)cc4)cnc23)ccn1`, the Potency was 16.6 µM (active). Still for that read-out and setting: with `CC(C)c1cnn2c(NCc3ccccc3)cc(N[C@@H](CO)[C@H](O)CO)nc12` the figure was 0.332 µM (active); with `C[C@@H](Oc1cc(-c2cnn(C3CCNCC3)c2)cnc1N)c1c(Cl)ccc(F)c1Cl`, 13.2 µM (active); with `COc1cccc2nc(-c3cccs3)nc(NN3C(=O)C=C(C)C3=O)c12`, 2.09 µM (active).

Values taken from PubChem BioAssay (NCATS).
